Structures are written as SMILES. The source made the active and inactive calls.

The nature of assay [1]: binders of probe aFSTL3 on microarray, primary screen, stem cell growth factor project, biochemical, small-molecule microarray, fluorescence 635/667 (AID 1064).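 Also: measures binding of the biotinylated anti-FSTL3 antibody to printed compounds.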 The settings on record: higher = more signal.
A short description of assay [2]: binders from COS7 lysate, DM2A8 probe, primary screen, torsin A project, cell lysate, small-molecule microarray, fluorescence 635/667 (AID 1065). To be noted: higher = more signal, COS7 lysate expressing mutant human TOR1A.
Assay [3] can be described thus: binders of probe aFGF2 on microarray, primary screen, stem cell growth factor project, biochemical, small-molecule microarray, fluorescence 635/667 (AID 1067).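 Also: measures binding of biotinylated aFGF2 protein to printed compounds on slides; z-score merges feature fluorescence and signal-to-noise across triplicate slides.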 The settings on record: higher = more signal.
Assay [4] in a line: binders of probe aFGF10 on microarray, primary screen, stem cell growth factor project, biochemical, small-molecule microarray, fluorescence 635/667 (AID 1071).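 Also: score merges 667 nm spot intensity and signal to noise from triplicate slides.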 The settings on record: higher = more signal.
For assay [5], the target named is Neurogenic locus notch homolog protein 2 (Homo sapiens) (UniProt Q04721). The experiment in a line: Notch2 binders on small-molecule microarrays, primary screen, biochemical, small-molecule microarray, 635 nm fluorescence, stem cell growth factors (AID 1073). To be noted: Notch2 binding, higher = more signal.
The target in assay [6] is Pro-neuregulin-1, membrane-bound isoform (Homo sapiens) (UniProt Q02297). The experiment in a line: NRG1 binders on small-molecule microarrays, primary screen, psychiatric disease protein project, biochemical, small-molecule microarray, fluorescence 635/667 (AID 1075).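 Also: score combines 667 nm spot fluorescence with signal to noise.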 The settings on record: NRG1 binding, 635 nm fluorescence, higher = more signal.
The test system of assay [7] is Neuregulin-1 EGF-like domain. The experiment in a line: binders of neuregulin-1 EGF-like domain, primary screen, biochemical, small-molecule microarray, 635 nm fluorescence (AID 1081).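 Also: binding of the protein to compounds printed on small-molecule microarray slides.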 To be noted: small-molecule microarray binding, higher = more signal.
The nature of assay [8]: FRG1 promoter luciferase signal modulators, primary screen, FRG1 inhibition for FSHD, cell-based, C2C12 myotubes, firefly/Renilla luciferase, luminescence (AID 1084). The settings on record: higher = more signal, called active from +8 up or from −8 down.
A short description of assay [9]: binders of probe aFST on microarray, primary screen, stem cell growth factor project, biochemical, small-molecule microarray, fluorescence 635/667 (AID 1086).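 Also: score merges 667 nm fluorescence with signal-to-noise of each printed compound spot.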 The settings on record: higher = more signal.
Assay [10] can be described thus: binders of probe aHhip on microarray, primary screen, stem cell growth factor project, biochemical, small-molecule microarray, fluorescence 635/667 (AID 1087).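 Also: score merges spot fluorescence at 667nm with spot signal to noise ratio.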 To be noted: higher = more signal.

Chain of Neurogenic locus notch homolog protein 2 (Homo sapiens) (Q04721 whole entry, looked up, canonical isoform): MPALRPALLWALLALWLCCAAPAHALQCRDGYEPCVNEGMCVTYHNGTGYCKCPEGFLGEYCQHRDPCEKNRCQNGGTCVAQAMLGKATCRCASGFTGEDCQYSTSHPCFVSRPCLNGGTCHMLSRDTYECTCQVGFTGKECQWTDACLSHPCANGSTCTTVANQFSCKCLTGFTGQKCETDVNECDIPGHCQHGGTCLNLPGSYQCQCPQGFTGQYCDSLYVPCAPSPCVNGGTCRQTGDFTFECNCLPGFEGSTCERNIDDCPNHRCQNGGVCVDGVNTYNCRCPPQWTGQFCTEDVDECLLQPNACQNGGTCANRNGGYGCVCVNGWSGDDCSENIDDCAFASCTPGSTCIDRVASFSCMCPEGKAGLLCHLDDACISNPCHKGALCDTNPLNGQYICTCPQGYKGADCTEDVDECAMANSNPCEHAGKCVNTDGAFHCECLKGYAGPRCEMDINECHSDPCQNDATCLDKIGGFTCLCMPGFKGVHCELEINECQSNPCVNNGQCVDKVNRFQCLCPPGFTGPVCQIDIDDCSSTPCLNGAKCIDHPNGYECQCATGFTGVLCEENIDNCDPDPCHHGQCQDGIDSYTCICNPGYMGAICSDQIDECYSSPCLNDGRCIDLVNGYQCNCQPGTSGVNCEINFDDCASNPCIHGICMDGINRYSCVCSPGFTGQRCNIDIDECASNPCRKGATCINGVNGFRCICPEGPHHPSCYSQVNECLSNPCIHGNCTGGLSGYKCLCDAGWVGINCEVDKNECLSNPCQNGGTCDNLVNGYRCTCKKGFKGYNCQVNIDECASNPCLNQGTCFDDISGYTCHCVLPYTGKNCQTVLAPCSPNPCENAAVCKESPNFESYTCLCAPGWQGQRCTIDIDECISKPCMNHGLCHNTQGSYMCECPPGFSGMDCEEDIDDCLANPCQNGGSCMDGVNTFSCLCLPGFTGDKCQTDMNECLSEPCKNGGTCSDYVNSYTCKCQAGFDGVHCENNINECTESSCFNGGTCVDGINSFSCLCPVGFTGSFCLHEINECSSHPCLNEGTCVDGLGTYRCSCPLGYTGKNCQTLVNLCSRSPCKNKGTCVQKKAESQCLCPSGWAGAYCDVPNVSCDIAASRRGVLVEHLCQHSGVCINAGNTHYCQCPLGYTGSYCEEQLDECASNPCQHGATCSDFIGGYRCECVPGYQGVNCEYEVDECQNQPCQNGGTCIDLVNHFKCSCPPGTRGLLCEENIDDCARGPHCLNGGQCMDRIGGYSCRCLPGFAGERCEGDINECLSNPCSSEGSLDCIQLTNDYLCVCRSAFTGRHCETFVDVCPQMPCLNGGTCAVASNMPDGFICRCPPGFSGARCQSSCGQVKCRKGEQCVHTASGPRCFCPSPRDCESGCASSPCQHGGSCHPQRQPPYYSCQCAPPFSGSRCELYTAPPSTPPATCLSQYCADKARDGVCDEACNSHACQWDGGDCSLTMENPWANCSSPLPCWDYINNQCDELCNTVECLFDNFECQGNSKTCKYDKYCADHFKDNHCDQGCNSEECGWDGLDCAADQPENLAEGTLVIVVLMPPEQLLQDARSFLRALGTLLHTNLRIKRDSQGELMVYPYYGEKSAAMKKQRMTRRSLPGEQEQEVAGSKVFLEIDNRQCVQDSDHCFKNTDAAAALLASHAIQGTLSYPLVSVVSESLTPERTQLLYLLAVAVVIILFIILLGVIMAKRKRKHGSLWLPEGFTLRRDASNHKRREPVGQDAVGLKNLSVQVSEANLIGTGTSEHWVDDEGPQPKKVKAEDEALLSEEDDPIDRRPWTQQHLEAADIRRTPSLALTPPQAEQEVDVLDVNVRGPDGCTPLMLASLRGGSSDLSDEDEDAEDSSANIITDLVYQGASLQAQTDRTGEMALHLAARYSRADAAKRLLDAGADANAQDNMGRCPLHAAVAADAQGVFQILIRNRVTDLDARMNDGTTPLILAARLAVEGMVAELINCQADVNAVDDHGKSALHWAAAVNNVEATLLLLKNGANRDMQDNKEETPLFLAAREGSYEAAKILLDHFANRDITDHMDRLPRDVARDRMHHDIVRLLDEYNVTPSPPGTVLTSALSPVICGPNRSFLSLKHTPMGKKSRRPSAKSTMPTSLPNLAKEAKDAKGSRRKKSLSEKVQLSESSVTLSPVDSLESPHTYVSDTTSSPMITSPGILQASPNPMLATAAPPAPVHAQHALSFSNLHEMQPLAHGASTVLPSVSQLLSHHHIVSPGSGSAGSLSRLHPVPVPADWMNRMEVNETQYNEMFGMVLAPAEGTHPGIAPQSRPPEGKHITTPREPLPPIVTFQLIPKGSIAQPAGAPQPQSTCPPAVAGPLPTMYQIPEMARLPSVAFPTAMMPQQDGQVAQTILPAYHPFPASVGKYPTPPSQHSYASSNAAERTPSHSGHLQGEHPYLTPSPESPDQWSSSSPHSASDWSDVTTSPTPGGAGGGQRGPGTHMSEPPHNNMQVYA
Chain of Pro-neuregulin-1, membrane-bound isoform (Homo sapiens) (Q02297 whole entry, looked up, the tested form may be a part, canonical isoform): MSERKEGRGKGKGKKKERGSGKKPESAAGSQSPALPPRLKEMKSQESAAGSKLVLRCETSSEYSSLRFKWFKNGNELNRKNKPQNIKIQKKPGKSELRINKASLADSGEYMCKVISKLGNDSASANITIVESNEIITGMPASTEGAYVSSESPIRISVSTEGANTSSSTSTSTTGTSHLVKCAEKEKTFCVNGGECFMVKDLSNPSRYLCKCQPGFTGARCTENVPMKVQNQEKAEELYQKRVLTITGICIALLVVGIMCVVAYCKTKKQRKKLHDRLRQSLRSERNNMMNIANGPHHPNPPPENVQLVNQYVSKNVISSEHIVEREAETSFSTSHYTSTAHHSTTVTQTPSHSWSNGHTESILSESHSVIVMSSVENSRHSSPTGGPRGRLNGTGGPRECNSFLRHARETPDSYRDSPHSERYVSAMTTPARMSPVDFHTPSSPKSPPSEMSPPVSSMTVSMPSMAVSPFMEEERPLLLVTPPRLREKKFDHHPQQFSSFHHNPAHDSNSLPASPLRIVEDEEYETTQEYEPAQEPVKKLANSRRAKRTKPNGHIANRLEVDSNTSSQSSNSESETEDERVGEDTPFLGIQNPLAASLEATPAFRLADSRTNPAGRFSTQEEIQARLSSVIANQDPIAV

For `CCCCCCCCCCC(O)C1C=CC2C(=O)NC(=O)C2N1Nc1ccc(Cl)cc1Cl` (stereo not given), the composite z-score in assay [1] was 0.133; in assay [2] it was -1.22; in assay [3], -0.0667; in [4] it was 0.159; in assay [5] it was -0.218; in assay [6] it was 1.02. Further, the composite z-score in [7] was 0.436; in [9], 0.0804; in assay [10] it was -0.0237. Also, in assay [8], the z-score was 1.32 (inactive).
With `C=CCN1C(=O)[C@]2(Cc3ccccc3)N=C(c3ccc(OCCCO)cc3)O[C@@H]2c2ccccc21`, the composite z-score in assay [1] is -0.0832; in assay [2] it was 0.481; in assay [3] it was -0.0119; in assay [4] it was -0.0215; in assay [5] it was 1.35; in assay [6], 1.55. Further, the composite z-score in [7] was 1.41; in assay [9], 0.395; in assay [10], -0.0994. For the same compound, the z-score in assay [8] is -1.05 (inactive).
Consider `C=CCNC(=O)[C@@H]1[C@H]2C(=O)O[C@H](c3ccccc3)[C@H](c3ccccc3)N2[C@H](c2ccc(OCCO)cc2)[C@@]12C(=O)N(C(=O)OCCOC)c1ccc(C#CCC(C(=O)OC)C(=O)OC)cc12`, for which the composite z-score in [1] was -0.426; in [2], 1.25; in assay [3], 0.0408; in assay [4], 1.05; in assay [5] it was 1.1; in assay [6], 1.48. In addition, the composite z-score stood at 1.12 in assay [7], 0.88 in assay [9] and 0.386 in assay [10]. In [8], the z-score is 1.26 (inactive).
Consider `COC(=O)[C@@]1(Cc2ccc(OC)cc2)[C@H]2c3cc(C(=O)N(C)C)n(Cc4ccc(C(F)(F)F)nc4)c3C[C@H]2CN1C(=O)c1ccccc1`, for which the composite z-score was determined as 0.125 in [1]; 0.114 in [2]; 0.0343 in assay [3]; 0.459 in assay [4]; 1.53 in [5]; 1.34 in assay [6]. Also, the composite z-score in assay [7] was 1.01; in [9], 0.597; in [10], -0.0237. For the same compound, the z-score in [8] was 0.515 (inactive).
With `COc1cc2c(cc1OC)CN(C(=O)[C@H]1[C@@H]3C(=O)O[C@@H](c4ccccc4)[C@@H](c4ccccc4)N3[C@@H](c3ccccc3OCCO)[C@]13C(=O)Nc1ccc(C#CCCO)cc13)CC2`, the composite z-score was -0.39 in assay [1]; 0.282 in [2]; 0.0094 in [3]; 0.339 in assay [4]; 0.775 in assay [5]; 1.27 in assay [6]. Also, the values for the composite z-score in assay [7], in assay [9] and in assay [10] were 1.07, 0.369 and -0.0994, respectively. In [8], the z-score is -2.07 (inactive).
For the compound `C=C(CCCC)/C(=C/C[C@H](OC(=O)c1ccncc1)c1ccc(OCCO)cc1)c1cc(C(=O)OC)ccc1OC`, the composite z-score in assay [1] was -0.126; in assay [2], 0.123; in [3], -0.031; in [4] it was 1.15; in [5] it was 0.563; in [6], 0.348. Moreover, the composite z-score is 1.01 in assay [7], -0.348 in assay [9] and -0.195 in assay [10]. In addition, the z-score in assay [8] was 31.6 (active).
Turning to `[N-]=[N+]=Nc1ccccc1C[C@]1(C(=O)NCc2ccccc2)N=C(c2ccc(OCCCO)cc2)O[C@H]1c1ccccc1N=[N+]=[N-]`, the composite z-score was -0.0447 in assay [1]; 0.288 in assay [2]; 0.189 in [3]; 0.218 in assay [4]; 1.49 in assay [5]; 1.6 in assay [6]. The values for the composite z-score in assay [7], in assay [9] and in [10] were 1.06, 0.726 and -0.0672, respectively. For the same compound, the z-score in [8] is -0.899 (inactive).
For `O=C1C2C=CC(C(O)c3ccc(F)cc3)N(Nc3ccc([N+](=O)[O-])cc3)C2C(=O)N1c1ccccc1` (stereo not given), the composite z-score is 0.0759 in assay [1]; -0.358 in assay [2]; 0.16 in assay [3]; 0.305 in assay [4]; 1.45 in assay [5]; 2 in assay [6]. Also, the composite z-score turned out to be 1.37 in assay [7], 1.02 in [9] and 0.0373 in assay [10]. The z-score in assay [8] is -0.132 (inactive).
`COc1ccccc1CN1C(=O)c2ccccc2[C@@H](C(=O)NCc2ccccc2)[C@@H]1c1ccc(CO)cc1`: the composite z-score was -0.232 in assay [1]; 0.939 in assay [2]; -0.171 in [3]; -0.298 in assay [4]; 0.0668 in assay [5]; 1.1 in [6]. Also, the composite z-score is 1.26 in [7], 0.635 in assay [9] and -0.34 in assay [10]. In assay [8], the z-score is -2.9 (inactive).
On to `C#CCNCc1ccccc1`, for which the composite z-score in assay [1] is -0.443; in [2], 0.0591; in [3], -0.114; in [4] it was 0.227; in [5], 0.461; in assay [6] it was -0.358. Also, the composite z-score in assay [7] was 0.0262; in [9], -0.115; in assay [10], -0.236. Moreover, the z-score in assay [8] is 0.938 (inactive).
As to `CCOC(=O)C[C@H]1[C@H](OC(=O)c2ccc(-c3ccccc3)cc2)[C@@H](NC(=O)c2ccccc2)c2cc(OCCCO)ccc2N1C(=O)Cc1ccc(OC)cc1`, the composite z-score is -0.287 in [1]; -0.0212 in assay [2]; -0.163 in [3]; 0.0185 in assay [4]; -0.639 in assay [5]; -0.31 in [6]. For the same compound, the composite z-score in assay [7] is -0.198; in [9], -0.0166; in assay [10], -0.374. Besides, the z-score in assay [8] was -0.304 (inactive).
With `COc1ccc([C@H]2OC[C@@H]3CCC(=O)N32)cc1`, the composite z-score in [1] was -0.136; in [2] it was 0.428; in assay [3] it was -0.169; in [4], 0.733; in [5], 0.471; in assay [6], 0.0194. In addition, the composite z-score in assay [7] was 1.19; in assay [9], 0.664; in assay [10], -0.0581. Moreover, the z-score in assay [8] was 0.0543 (inactive).
Take `[N-]=[N+]=Nc1ccccc1C[C@]1(C(=O)N2CCCCC2)COC(c2ccc(OCCCO)cc2)=N1`: the composite z-score in assay [1] is -0.11; in assay [2] it was 0.0405; in assay [3], 0.0605; in assay [4] it was 0.87; in assay [5], 0.708; in assay [6], 1.64. Besides, the composite z-score in [7] is 0.995; in [9], 0.755; in [10], -0.353. Moreover, in [8], the z-score was -2.42 (inactive).
Take `COC(=O)[C@@]1(Cc2ccccc2)[C@H]2c3cc(C(=O)N(C)C)n(Cc4ccc(OC)c(OC)c4)c3C[C@H]2CN1C(=O)c1ccccc1`: the composite z-score in assay [1] worked out at 0.396; in assay [2], 0.517; in assay [3], 0.487; in [4] it was 1.23; in assay [5] it was 1.83; in assay [6], 1.62. In addition, the composite z-score in [7] is 1.34; in [9] it was 1.28; in [10] it was 0.66. In addition, the z-score in assay [8] is 0.115 (inactive).
For the compound `CC(CO)N1C(=O)[C@@H]2C3C(=O)OCCC/C=C\[C@H]3OC23C=CCN(CCN2CCOCC2)C(=O)[C@@H]13` (stereo not given in full), the composite z-score in [1] was -0.547; in [2] it was 0.163; in assay [3] it was -0.139; in assay [4], 0.38; in assay [5], -0.59; in assay [6] it was -0.31. Further, the composite z-score was 0.47 in assay [7], -0.28 in assay [9] and -0.212 in assay [10]. The z-score in assay [8] was -0.55 (inactive).
On to `NC(=O)[C@@H]1[C@H]2C(=O)O[C@H](c3ccccc3)[C@H](c3ccccc3)N2[C@H](c2ccc(O)cc2)[C@@]12C(=O)Nc1ccc(C#CC3=CCCCC3)cc12`, for which the composite z-score in [1] was -0.542; in [2], 0.103; in assay [3], -0.222; in assay [4] it was 0.604; in [5], -0.173; in [6], 1.68. The composite z-score in [7] is 1.15; in assay [9], -0.21; in [10] it was -0.357. Moreover, in [8], the z-score is 0.009 (inactive).
For the compound `COc1ccc(C(=O)Nc2ccc(CN3C(=O)[C@]4(O[C@H](CC(=O)N5CCC[C@H]5CO)[C@@H]([Si](C)(C)c5ccc(OC)cc5)[C@@H]4C)c4ccccc43)cc2)cc1`, the composite z-score in assay [1] was -0.332; in assay [2], 0.355; in assay [3], -0.0715; in [4], 0.656; in assay [5] it was 0.351; in assay [6], 1.42. For the same compound, the composite z-score is 1.31 in assay [7], -0.0939 in assay [9] and 0.0749 in [10]. The z-score in [8] is -1.54 (inactive).

Values taken from PubChem BioAssay.
